PLK1 PBD inh = inhibitors of human PLK1 polo-box domain binding. P53350. Plk1 PBD binding of FITC phosphopeptide, fluorescence polarization. Potency, µM, for the others: max response, negative = inhibition, most hits filed as inhibitors. 360,000 tested, 2.8% active; also: potency is read from the fitted curve at half-maximal effect; series mostly up to about 57 µM; % is scaled to controls: 0 for no effect and ±100 for the full control effect; nearly all actives have a fitted effect of over 65% in size
JMJD2A Tudor = JMJD2A Tudor domain (human) inhibition; O75164; AlphaScreen JMJD2A-Tudor / H3K4me3 peptide binding; Potency, µM (series often up to 114 µM), inactives show at the top dose activity change, negative = inhibition, actives largely listed as inhibitors; 390,000 tested, 4.4% active; AID 504339; also: potency is read from the fitted curve at half-maximal effect; % is scaled to controls: 0 for no effect and ±100 for the full control effect; nearly all actives have a fitted effect of over 50% in size
PI5P4K alpha inh = inhibitors of human PI5P4K alpha | PI5P4Kalpha enzyme, ADP-Glo luminescence, 60 min; active compounds read low | AID 652105 | max response, % | 330,000 tested, 1.2% active | P48426; active = max response of -50% or lower; inconclusive = between -30% and -50%; inactive = -30% or higher; also: value at the top dose of about 77 µM; % is scaled to controls: 0 for no effect and ±100 for the full control effect
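qHTS, 1536-well: enzyme/substrate mix, compound by pin tool, 5 microM ATP final; RT 60 min; ADP-Glo reagents 1 (45 min) then 2 (30 min); luminescence.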
HP1b binding inh = HP1-beta chromodomain-methylated histone interaction inhibition; 390,000 tested, 0.56% active; Potency, µM (top dose mostly 114 µM), for the others: at the highest dose activity change, negative = inhibition, usual class: inhibitors; AID 540317; P83916; AlphaScreen HP1-beta / biotin-H3K9me3 peptide binding; also: potency is read from the fitted curve at half-maximal effect; nearly all actives have a fitted effect of over 70% in size
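AlphaScreen: HP1-beta (50 nM) preformed 30 min with biotin-H3(1-18)K9me3 peptide (50 nM) in PBS pH 7.4, 0.01% Tween-20. Compound added for 30 min at RT, then streptavidin donor/nickel chelate acceptor beads (10 ug/mL) for 30 min.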
GCN5L2 inh = inhibitors of human GCN5L2 histone acetyltransferase; Potency, µM (titrated, usually from 58.9 µM), for inactives: at the highest dose activity change, negative = inhibition, hits mostly inhibitors; AID 504327; GCN5L2 HAT assay, ThioGlo1 CoA-SH fluorescence; 390,000 tested, 0.21% active; also: potency is read from the fitted curve at half-maximal effect; % is scaled to controls: 0 for no effect and ±100 for the full control effect
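GCN5L2 (20 nM) in 50mM HEPES pH 7.5, 0.1mM EDTA, 0.01% Tween-20 preincubated 15 min with compounds at room temperature. Reaction started with H3(1-25) 75uM, acetyl-CoA 70uM, ThioGlo1 50uM; CoA-thiol fluorescence (Ex340/Em540) read at 0 and 20 min.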
BAZ2B inh = blocks human BAZ2B | Q9UIF8 | AlphaScreen BAZ2B-H3K14Ac peptide displacement | Potency, µM (top dose mostly 114 µM), inactives show at the top dose activity change, negative = inhibition, usual class: inhibitors | 360,000 tested, 4.4% active; also: potency is read from the fitted curve at half-maximal effect; % is scaled to controls: 0 for no effect and ±100 for the full control effect; nearly all actives have a fitted effect of over 60% in size
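Inhibition is scored as reduced AlphaScreen emission. The BAZ2B/b-H3(5-23)K14Ac complex (50 nM each) in PBS pH 7.4, 0.01% Tween-20 meets compound (up to 110 uM) for 30 min at RT before bead addition.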
Numbers without * were called inactive; ? = inconclusive; . = not tested or not shown; [ ] = remark or other dose. In the library only some 7% were active in any assay of this set; here they are far more common. Unless noted, calls follow the shape of the dose curve; as a rule, active = well fitted curve in the direction sought with a large enough effect; inconclusive = small, poorly fitted or top-dose-only effect, or another doubt; inactive = no such curve, though single readings can be large; an effect the other way counts as inactive or inconclusive.

SMILES | PLK1 PBD inh | JMJD2A Tudor | PI5P4K alpha inh | HP1b binding inh | GCN5L2 inh | BAZ2B inh
Nc1ccccc1C#CC(=O)c1ccccc1 | 8.44µM* | -5.6% | 4.0 | 44.7% | -0.8% | 11.2%
c1ccc(CNc2c3ccccc3nc3ccccc23)cc1 | -8.1% | -11.6% | 3.8 | 34.3% | -1.5% | -2.8%
Cc1cc(C)n(-c2ccc(C(=O)O)cc2)n1 | -4.7% | 0.0% | 1.7 | 33.8% | 5.7% | 6.0%
COc1ccc(NS(=O)(=O)c2cc(NC(=O)c3ccc(=O)[nH]c3)ccc2N2CCCC2)cc1 | -6.5% | ? | -24.3 | -14.4% | -19.5% | 39.8µM*
N#CCCN1CCN(C(=S)c2ccc(-c3cc(Cl)ccc3Cl)o2)CC1 | -17.0% | 39.8µM* | 3.9 | ? | -1.4% | ?
COc1ccc(NC(=O)c2cc(=O)[nH]c3ccccc23)cc1 | -3.3% | 7.6% | 6.4 | 27.0% | 0.7% | -5.7%
COc1ccc(CCn2c(-n3nc(C)cc3C)nc3c2c(=O)[nH]c(=O)n3C)cc1 | 2.99µM* | 3.16µM* | ? | -13.5% | . | .
O=C(NC(=S)NNC(=O)c1ccccc1F)c1cccnc1 | ? | 15.8µM* | -22.4 | -14.9% | -11.5% | 5.0%
CN1CCN(C(=S)c2ccc(-c3cc(Cl)ccc3Cl)o2)CC1 | -4.4% | 35.5µM* | 5.5 | ? | -6.1% | 28.2µM*
Cc1ccc(NC(=S)NCCc2c[nH]c3ccccc23)cc1 | -4.3% | ? | 0.6 | -33.4% | -4.0% | ?
O=C(O)CCn1c(CO)nc2ccccc21 | 2.2% | -11.1% | 2.3 | -6.6% | -4.8% | 56.2µM*
CN(CC1CCOCC1)C(=O)CC1C(=O)NCCN1CC(c1ccccc1)c1ccccc1 (centres undefined) | -6.2% | -11.8% | -2.1 | 17.5% | -7.3% | -9.8%
N/C(=C\C(=O)c1cc(Cl)ccc1O)C(Cl)(Cl)Cl | 6.7µM* | -27.2%[11.4 µM] | 0.9 | ? | -5.6% | -33.2%
O=c1ccn(Cc2ccccc2)c(SCc2ccccc2)n1 | -11.7% | -9.7% | -1.9 | 22.7% | . | .
CN(C)c1ccc(NC(=O)CN2CCc3ccccc3C2)cc1 | -5.1% | 50.1µM* | -2.0 | ? | -1.8% | 39.8µM*
CC1=C(C#N)C(=O)N(C2CCS(=O)(=O)C2)C(=O)/C1=C\c1ccc(C)o1 (centres undefined) | . | . | . | . | ? | 44.7µM*
CC(=O)N1CCC2(CC1)C/C(=N\NC(=S)Nc1ccc(C)cc1)c1cc(O)ccc1O2 | -19.1% | ? | -4.7 | -22.9% | -12.7% | ?
CN(Cc1c(F)cccc1Cl)C(=O)C1=CC=CN2CCS(=O)(=O)N=C12 | 2.5% | -6.5% | 0.8 | 22.0% | 2.8% | .
O=C(NCc1ccccc1)C1(C(F)(F)F)C/C(=C/Cc2ccccc2)CCCO1 (centres undefined) | . | -18.6% | . | 7.9% | . | .
CCN1CC2=C(OC(N)=C(C#N)C2c2cccs2)/C(=C\c2cccs2)C1 (centres undefined) | -17.4% | ? | . | ? | -14.6% | 35.5µM*
O=C1NC2(CCCCCC2)C(=O)N1Cc1cccc([N+](=O)[O-])c1 | 26.7µM* | ? | -22.5 | 1.2% | 18.1% | -12.9%
COc1ccc(NC2CCCN(C(=O)CCc3cccc(F)c3)C2)cc1 (centres undefined) | -1.3% | ? | 0.4 | -17.2% | -7.2% | ?
O=c1[nH]c(CSc2nnc3ccccn23)nc2ccccc12 | -4.5% | -4.8% | -4.8 | 24.3% | 1.8% | 3.9%
CCOC(=O)c1cc(-c2ccccc2)sc1NC(=O)C(C)C | 29.9µM* | -20.9%[57.1 µM] | -0.2 | ? | -7.8% | 7.4%
CCc1ccc(OCCCSc2nc(-c3ccc(C(C)(C)C)cc3)nc3cc(=O)[nH]n23)cc1 | . | 25.1µM* | . | -25.1% | ? | 50.1µM*
SMILES | PLK1 PBD inh | JMJD2A Tudor | PI5P4K alpha inh | HP1b binding inh | GCN5L2 inh | BAZ2B inh
C[C@@H]1CN([C@@H](C)CO)C(=O)c2cc(NS(=O)(=O)c3ccc(Cl)cc3)ccc2O[C@H]1CN(C)Cc1ccncc1 | -6.5% | -28.7% | -2.2 | 25.9% | -2.7% | .
Cc1ccc(C)c2c1NC(C(=O)O)C1CC=CC21 (centres undefined) | . | 20µM* | . | 22.4µM* | . | .
Cc1cccc(C)c1NC(=O)Cn1c(=O)n(Cc2ccc3c(c2)OCO3)c(=O)c2oc3ccccc3c21 | . | -1.5% | . | 47.6% | -5.3% | -1.2%
O=C1CC[C@@H](OCc2ccccc2)CCN1CC[C@H](Sc1ccccc1)c1ccccc1 | -9.9% | 21.0% | 2.7 | 65.6% | -22.4% | 1.0%
COCCSc1nc2c(c(=O)[nH]c(=O)n2C)n1CCCc1ccccc1 | 21.2µM* | -16.5% | -22.3 | -23.6% | -24.1% | 5.1%
CCC(C)NC(=O)c1cccc(NC(=O)c2nsc3ccccc23)c1 (centres undefined) | . | -1.6% | . | 30.1%[57 µM] | -5.2% | -32.7%
Clc1ccccc1-c1nnc2sc(-c3ccco3)nn12 | -6.9% | -26.1% | -4.2 | -5.6% | -9.6% | -19.6%
c1ccc(Cc2nn3c(COc4ccccc4)nnc3s2)cc1 | 4.23µM* | ? | . | ? | -25.4% | -28.0%
Cc1nc(-c2ccccc2)cn(O)c1=O | -8.2% | 28.2µM* | 0.5 | 6.3% | -14.6% | 79.4µM*
Cc1ccc(-n2nc(C(=O)Nc3ccc(C)c(F)c3)c3c4ccccc4n(C)c3c2=O)cc1 | . | -7.3% | . | 12.0% | -0.4% | .
Cc1ccc(NS(=O)(=O)c2cc3c(cc2C)NC(=O)CO3)cc1C | . | -15.0% | . | . | . | .
Cc1cc(=O)nc2c3ccccc3n(C(C)C(=O)NCCC(C)C)n12 (centres undefined) | 26.7µM* | -2.9%[11.4 µM] | -2.3 | 1.2% | -4.8% | 0.2%
CCOC(=O)c1cnc2ccc(OCC)cc2c1NCc1ccccc1 | -4.3% | 157.4% | 17.1 | 308.0% | -7.4% | 141.1%
Cc1ccc(C(=O)Nc2ccccc2C(=O)O)cc1S(=O)(=O)NC1CCCCC1 | -22.4% | -20.5% | -11.7 | 23.7% | -1.1% | 56.2µM*
CSc1cc(-c2ccccc2)n(Cc2ccc(Cl)cc2Cl)c(=O)c1C#N | 3.36µM* | -26.0%[11.4 µM] | -28.9 | 15.0% | -2.2% | 3.4%
COc1cc(S(=O)(=O)Nc2ccc3c(c2)C(=O)N(C)C3=O)ccc1NC(C)=O | -4.6% | -9.7% | -1.6 | 13.6%[57 µM] | -3.8% | .
CC(=O)NCCc1ccc(S(=O)(=O)Nc2ccc(NC(=O)c3ccc(F)cc3)cc2)cc1 | -4.4% | -2.3% | -4.1 | 50.6% | -4.3% | 3.3%

From PubChem BioAssay
